Our source for the potency estimated from few doses and IC50 values is article PMC11062922 (Nature Chemical Biology, 2023).

Like-named read-outs stand apart in the source and are kept apart here.

The test system of test [1] is PKN3. Further details: species or system human, MV4-11 + K-562 + COLO205 + SK-N-BE2 + OVCAR-8. Conditions: read-out: apparent Kd, n = 1.
The test system of test [2] is PKN3. Conditions: hek293t cells.
A further test has as its system GAK. Further details: species or system human, MV4-11 + K-562 + COLO205 + SK-N-BE2 + OVCAR-8. Conditions: read-out: apparent Kd, compound concentrations: 100 nM and 1000 nM (sheet 'Samples'), n = 1.
The next test has as its system RET. Also on record: species or system human, MV4-11 + K-562 + COLO205 + SK-N-BE2 + OVCAR-8. Conditions: read-out: apparent Kd; compound concentrations: 100 nM and 1000 nM (sheet 'Samples'), CATDS: 8.7615337764420001E-2; n = 1.
The subject of a further test is AAK1. Also on record: species or system human, MV4-11 + K-562 + COLO205 + SK-N-BE2 + OVCAR-8. Conditions: read-out: apparent Kd; compound concentrations: 100 nM and 1000 nM (sheet 'Samples'), CATDS: 1; n = 1.
The subject of the next test is GSK3A. Further details: species or system human, MV4-11 + K-562 + COLO205 + SK-N-BE2 + OVCAR-8. Conditions: read-out: apparent Kd; compound concentrations:100 nM and 1000 nM (sheet 'Samples'); n = 1.
The test system of a further test is GSK3B. Also on record: species or system human, MV4-11 + K-562 + COLO205 + SK-N-BE2 + OVCAR-8. Conditions: read-out: apparent Kd; compound concentrations:100 nM and 1000 nM (sheet 'Samples'); n = 1.
The next test relates to PAK4. Further details: species or system human, MV4-11 + K-562 + COLO205 + SK-N-BE2 + OVCAR-8. Conditions: read-out: apparent Kd; compound concentrations:100 nM and 1000 nM (sheet 'Samples'); n = 1.
The next test deals with PKN1. Further details: species or system human, MV4-11 + K-562 + COLO205 + SK-N-BE2 + OVCAR-8. Conditions: read-out: apparent Kd; compound concentrations:100 nM and 1000 nM (sheet 'Samples'); n = 1.
Setting [3] is: compound concentrations:100 nM and 1000 nM (sheet 'Samples').
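Throughout, for IC50: NanoBRET target engagement in HEK293T cells transiently expressing full-length PKN3 with C-terminal NanoLuc, displacement of fluorescent tracer K5 (500 nM), BRET read after 2 h equilibration at 37 °C.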

For the molecule `Cl.NCc1ccc(-c2nc(-c3ccc(Cl)c(O)c3)c(-c3ccncc3)[nH]2)cc1` [SB-476429-A], the potency estimated from few doses with PKN3 [1] (setting [3]) is 36 nM. The IC50 was 243 nM with PKN3 [2] (read-out: Average, SD, n = 4); 589 nM in the test on PKN3 [2] (read-out: Rep 1); 211 nM with PKN3 [2] (read-out: Rep 2); 86.7 nM in the test with PKN3 [2] (read-out: Rep 3); 85.4 nM with PKN3 [2] (read-out: Rep 4).
Regarding `CCn1c(-c2nonc2N)nc2c(-c3ccccc3)ncc(OCCCN)c21.CCn1c(-c2nonc2N)nc2c(-c3ccccc3)ncc(OCCCN)c21.O=C(O)C(F)(F)F.O=C(O)C(F)(F)F` [GSK260205A], the potency estimated from few doses was 1380 nM with GAK (CATDS: 2.96050281932086E-2); 1.1 nM in the test on PKN3 [1] (compound concentrations: 100 nM and 1000 nM (sheet 'Samples'), CATDS: 0.85080270266883096); 99.7 nM in the test with RET. The IC50 in the test on PKN3 [2] (read-out: Average, SD, n = 4) came out at 22.3 nM; in the test with PKN3 [2] (read-out: Rep 1) it was 73.6 nM; in the test with PKN3 [2] (read-out: Rep 2) it was 6.19 nM; in the test with PKN3 [2] (read-out: Rep 3) it was 6.22 nM; in the test with PKN3 [2] (read-out: Rep 4) it was 3.37 nM.
For the molecule `Cc1cccc2c(-c3ccncn3)c(-c3ccc(F)cc3)nn12` [GW515532X], the potency estimated from few doses in the test with PKN3 [1] (compound concentrations: 100 nM and 1000 nM (sheet 'Samples'), CATDS: 0.37134711180045199) is 663 nM. Besides, the IC50 is 26700 nM in the test on PKN3 [2] (read-out: Average, SD, n = 3); 78800 nM with PKN3 [2] (read-out: Rep 1); 922 nM in the test with PKN3 [2] (read-out: Rep 2); 257 nM in the test with PKN3 [2] (read-out: Rep 4).
As for `COc1cccc(NC(=O)NC2CCN(c3ccnc(Nc4cc(OC)c(OC)c(OC)c4)n3)C2)c1` (centres unmarked) [GSK1379763A], the potency estimated from few doses with AAK1 is 1850 nM.
Take `COc1cccc2c(-c3ccncc3)c(-c3ccc(F)cc3)nn12` [GW468513X]: the potency estimated from few doses in the test on GAK (CATDS: 4.7773336245273197E-2) is 615 nM; in the test with PKN3 [1] (compound concentrations: 100 nM and 1000 nM (sheet 'Samples'), CATDS: 5.3563953975551901E-2), 427 nM. The IC50 amounted to 910 nM in the test on PKN3 [2] (read-out: Average, SD, n = 3); 2100 nM with PKN3 [2] (read-out: Rep 1); 552 nM with PKN3 [2] (read-out: Rep 2); 73.9 nM in the test with PKN3 [2] (read-out: Rep 4).
For `Cc1cccc(-c2nc(Nc3ccncc3)c3sccc3n2)n1` [GW869641X], the potency estimated from few doses with PKN3 [1] (setting [3]) was 97.8 nM. Moreover, the IC50 with PKN3 [2] (read-out: Average, SD, n = 3) was determined as 1580 nM; with PKN3 [2] (read-out: Rep 1) it was 4190 nM; in the test on PKN3 [2] (read-out: Rep 2), 472 nM; in the test on PKN3 [2] (read-out: Rep 4) it was 87.1 nM.
`CCn1c(-c2nonc2N)nc2c(C#CC(C)(C)O)nc(OCCNC)cc21.Cl` [GSK949675A]: the potency estimated from few doses in the test on GSK3A is 70.4 nM; in the test with GSK3B, 91.5 nM; in the test on PAK4 it was 736 nM; in the test with PKN1, 675 nM; with PKN3 [1] (setting [3]) it was 2.48 nM. The IC50 came to 669 nM in the test with PKN3 [2] (read-out: Average, SD, n = 4); 1950 nM in the test on PKN3 [2] (read-out: Rep 1); 441 nM with PKN3 [2] (read-out: Rep 2); 149 nM in the test with PKN3 [2] (read-out: Rep 3); 136 nM in the test on PKN3 [2] (read-out: Rep 4).
